Test results as given in PubChem BioAssay (NCI).
About 79,000 compounds went through this panel and 15% of them were active in at least one assay; those are over-represented in the sample as a whole. Cut-off read from the data, not from the text of the source: active = growth inhibition above about 70%; inactive = the rest.

Key:
[1] = NCI Yeast Anticancer Drug Screen. Data for the sgs1 mgt1 strain (AID 161);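 note: 0% = growth of cultures given vehicle only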; conditions: S. cerevisiae sgs1 mgt1 strain, stronger effect = higher value
In short: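 Read-out: growth inhibition vs vehicle controls. Cells: mutant yeast strain deficient in DNA damage repair.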

[2] = NCI Yeast Anticancer Drug Screen. Data for the CLN2oe strain (AID 163);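 note: 0% = growth of vehicle-only control cultures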; conditions: S. cerevisiae CLN2oe strain, stronger effect = higher value
In short: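 First, the altered yeast strain was treated with each compound; second, its growth was measured; finally, inhibition was derived by comparison with vehicle controls.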

[3] = NCI Yeast Anticancer Drug Screen. Data for the cln2 rad14 strain (AID 165);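 note: 0% = growth equal to vehicle treated cultures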; conditions: S. cerevisiae cln2 rad14 strain, stronger effect = higher value
In short: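 Test compounds were added to cln2 rad14 yeast cultures; inhibition of growth was then determined by comparison with vehicle treatment.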

[4] = NCI Yeast Anticancer Drug Screen. Data for the bub3 strain (AID 167); conditions: S. cerevisiae bub3 mutant strain, stronger effect = higher value
In short: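 Screening used yeast with an engineered genetic alteration affecting cell cycle control. Compound-exposed cultures were compared with vehicle cultures, and reduced growth was taken as inhibition.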

[5] = NCI Yeast Anticancer Drug Screen. Data for the wt2 strain (AID 169);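 note: 0% = growth of vehicle-treated yeast cultures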; conditions: S. cerevisiae wt2 strain growth inhibition, stronger effect = higher value
In short: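 The panel's yeast strains carry defined changes in DNA repair or cell cycle genes. Each strain is grown with compound, and growth loss is scored relative to vehicle.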

[6] = NCI Yeast Anticancer Drug Screen. Data for the mlh1 strain (AID 171);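 note: 0% = growth of vehicle-treated control cultures of the same strain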; conditions: S. cerevisiae mlh1 strain growth inhibition, stronger effect = higher value
In short: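 Inhibition values reflect reduced yeast growth in the presence of compound, referenced to vehicle controls, using a strain chosen for its alteration in DNA repair or cell cycle control.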

[7] = NCI Yeast Anticancer Drug Screen. Data for the sgs1 strain (AID 173);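 note: 0% = growth of vehicle-only control cultures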; conditions: S. cerevisiae sgs1 mutant, stronger effect = higher value
In short: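 Vehicle-treated cultures served as reference for growth inhibition of a yeast strain altered in DNA damage repair or cell cycle control after compound exposure.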

[8] = NCI Yeast Anticancer Drug Screen. Data for the mlh1 rad18 strain (AID 175); conditions: S. cerevisiae mlh1 rad18 strain growth inhibition, stronger effect = higher value
In short: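 Inhibition values reflect reduced growth of mutant yeast versus vehicle-treated controls following compound exposure; the mutations affect DNA damage repair.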

[9] = NCI Yeast Anticancer Drug Screen. Data for the rad18 strain (AID 177); conditions: S. cerevisiae rad18 mutant growth inhibition, stronger effect = higher value
In short: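 Steps: expose repair-mutant yeast to compound; measure growth; express as inhibition relative to vehicle control.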

[10] = at 5.0 µM (retest, dose inferred, filed as 0.5)
[11] = at 50.0 µM (retest, dose inferred, filed as 5.0)

Measured: growth inhibition

OCC(O)C(O)CO (configuration not stated) (tested in a mixture with another compound)
inactive: [1]; [10] -57% | [1]; [11] 39% | [1]; at 50.0 µM -2.1% | [2]; at 1.2 µM 2% | [2]; at 3.7 µM -1% | [2]; at 11.0 µM 0% | [2]; at 33.0 µM 0% | [2]; at 100.0 µM 1% | [3]; [10] -60% | [3]; [11] -30% | [3]; at 50.0 µM -44.6% | [4]; at 1.2 µM -1% | [4]; at 3.7 µM -4% | [4]; [10] -64% | [4]; at 11.0 µM -3% | [4]; at 33.0 µM -2% | [4]; [11] 25% | [4]; at 50.0 µM 12.3% | [4]; at 100.0 µM 3% | [5]; at 1.2 µM -2% | [5]; at 3.7 µM 1% | [5]; at 11.0 µM 0% | [5]; at 33.0 µM -2% | [5]; at 100.0 µM 0% | [6]; at 1.2 µM 8% | [6]; at 3.7 µM -1% | [6]; at 11.0 µM -5% | [6]; at 33.0 µM -5% | [6]; at 100.0 µM -3% | [7]; at 1.2 µM -1% | [7]; at 3.7 µM 1% | [7]; at 11.0 µM 2% | [7]; at 33.0 µM 2% | [7]; at 100.0 µM -2% | [8]; [10] -110% | [8]; [11] 29% | [8]; at 50.0 µM -9.65% | [9]; at 1.2 µM -4% | [9]; at 3.7 µM -3% | [9]; at 11.0 µM -2% | [9]; at 33.0 µM -2% | [9]; at 100.0 µM 1%
